From PubChem BioAssay (NCATS)
Records with an inconclusive call do not appear. Calls of active or inactive are those of the source. Unless noted, calls come from the whole dose curve; as a rule, active = well fitted curve in the direction sought with a large enough effect; inconclusive = small, poorly fitted or top-dose-only effect, or another doubt; inactive = no such curve, though single readings can be large; an effect the other way counts as inactive or inconclusive.

How the values were obtained:
[1] = molecular target: Lysosomal acid glucosylceramidase (Homo sapiens) (UniProt P04062); assay: Glucocerebrosidase-p2 (AID 348; in the data active = potency below about 10 µM; note: potency is the fitted concentration of half-maximal effect); conditions: purified GBA, blue fluorogenic substrate, 40 min
Method in brief: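 Normal human glucocerebrosidase (0.2 nM) with blue fluorogenic substrate (80 uM final) in citrate/phosphate pH 5.9 with 10mM sodium taurocholate, 0.01% tween-20; 40 min RT, NaOH/glycine stop; fluorescence Ex 365/Em 440; AC50 from a titration from 0.6 nM upwards.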

[2] = AP1 Signaling Pathway (AID 357; active = well fitted curve in either direction with a large enough effect, not every such curve was filed as active;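 note: ME-180 reporter cells stimulated with EGF at its EC50 level; % is set by controls: 0 for no effect and ±100 for the full control effect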); conditions: ME-180 AP-1-bla reporter, EGF-induced, beta-lactamase ratio, 5 h; at 7.69 µM (top of the series) unless noted
Method in brief: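 Modulation of EGF-driven AP-1 transcription was assessed with a beta-lactamase reporter in ME-180 cells. Compound and EC50 EGF were co-incubated 5 hours at 37 °C before 2.5-hour CCF4 loading at room temperature and dual-emission reading.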

[3] = molecular target: Cytochrome P450 1A2 (Homo sapiens) (UniProt P05177); assay: p450-cyp1a2 (AID 410; calls by dose curve; note: potency is the fitted concentration of half-maximal effect;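 for activity change, negative = inhibition: -100% = full effect of reference inhibitor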)
Method in brief: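 Luminescent demethylation readout: Luciferin-ME (100uM, equal to Km) turned over by 20nM CYP1A2 for 60 min at room temperature after NADPH regeneration addition, following 10 min compound preincubation. Normalization used 57 uM furafylline as full inhibition.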

[4] = NFAT Signaling Pathway (AID 444; active = well fitted curve in either direction with a large enough effect, not every such curve was filed as active;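 note: carbachol stimulus at about its EC50 of 1 µM final; % is set by controls: 0 for no effect and ±100 for the full control effect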); conditions: Jurkat NFAT-bla M1, carbachol, beta-lactamase ratio, 5 h; at 7.69 µM (top of the series) unless noted
Method in brief: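 Jurkat cells carrying an NFAT-driven β-lactamase reporter and co-transfected muscarinic M1 receptor were treated with compound plus carbachol (1 uM final, an EC50 level) for 5 h at 37 °C. CCF4 loading followed for 1 h at RT; 460/530 nm ratio gave %activity.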

[5] = Stat Signaling Pathway (AID 446; active = well fitted curve in either direction with a large enough effect, not every such curve was filed as active;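 note: ME-180 cervical cancer cells given 40 pM IL-6 alongside compound; SIE-controlled beta-lactamase reporter measured as 460/530 nm FRET emission ratio; % is set by controls: 0 for no effect and ±100 for the full control effect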); conditions: ME-180 (cervical carcinoma) SIE beta-lactamase reporter, IL-6 stimulated, 5 h; at 7.69 µM (top of the series) unless noted
Method in brief: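 Overnight-plated ME-180 cells bearing a STAT Inducible Element beta-lactamase reporter; 5 h co-exposure to compound and 40 pM IL-6; values normalized to 300 pM IL-6 and 125 nM JAK inhibitor controls.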

[6] = molecular target: Glucocorticoid receptor (Homo sapiens) (UniProt P04150); assay: GR-GFP Redistribution (AID 450;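 active = compounds whose dose series gives a full or clear partial fitted curve of increased nuclear translocation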; note: potency is the fitted concentration of half-maximal effect); conditions: U2OS GR-GFP nuclear translocation, laser cytometry, 2 h
[7] = molecular target: Glucocorticoid receptor (Homo sapiens) (UniProt P04150); assay: GR-EFC Redistribution (AID 451; calls by dose curve; note: potency is the fitted concentration of half-maximal effect); conditions: CHO-K1 GR-EFC translocation, beta-gal luminescence, 2 h
Method in brief: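 CHO-K1 cells stably expressing nuclear-localized β-gal enzyme acceptor and GR fused C-terminally to the enzyme donor fragment; ligand-driven nuclear translocation restores β-gal by complementation. Compounds titrated up to 46 uM final, 2 h at 37 °C; luminescence read.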

[8] = molecular target: Mitogen-activated protein kinase 10 (Mus musculus) (UniProt Q61831); assay: JNK3 AlphaScreen Assay (AID 530; active = well fitted curve in either direction with a large enough effect, not every such curve was filed as active;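 note: kinase came from lysate of stimulated human HepG2 cells; signal reports phosphorylation of biotinylated GST-cJun 1-79 at Ser73 with 10 µM ATP; % is set by controls: 0 for no effect and ±100 for the full control effect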)
Method in brief: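 Phosphorylation of biotinylated GST-cJun(1-79) at Ser73 is measured by AlphaScreen proximity luminescence. Enzyme is JNK3 in HepG2 lysates activated with interleukin-1beta and tumor necrosis factor alpha; ATP is 10 uM final.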

[9] = molecular target: Cytochrome P450 3A4 (Homo sapiens) (UniProt P08684); assay: qHTS Assay for Inhibitors and Substrates of Cytochrome P450 3A4 (AID 884); note: potency is the fitted concentration of half-maximal effect; nearly all actives have a fitted effect of over 50% in size
Method in brief: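 Luminescent readout of luciferin produced by CYP3A4 (20 nM) dealkylation of Luciferin-PPXE, 25 uM (its KM). NADPH-driven reaction ran 60 min at RT after 10 min compound preincubation; data scaled to 57 uM ketoconazole as 100% inhibition.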

[10] = molecular target: Cytochrome P450 3A4 (Homo sapiens) (UniProt P08684); assay: qHTS Assay for Activators of Cytochrome P450 3A4 (AID 885); note: nearly all actives have a fitted effect of over 65% in size
Method in brief: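 Using 20nM recombinant human CYP3A4 in potassium phosphate (200mM), substrate Luciferin-PPXE at 25uM, luminescent luciferin detection followed a 60-min RT NADPH reaction; data scaled to 57 uM ketoconazole.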

[11] = molecular target: Cytochrome P450 2C19 (Homo sapiens) (UniProt P33261); assay: qHTS Assay for Inhibitors and Substrates of Cytochrome P450 2C19 (AID 899); note: potency is the fitted concentration of half-maximal effect; nearly all actives have a fitted effect of over 60% in size
Method in brief: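 Human CYP2C19 (5nM) with Luciferin-H EGE at 10uM (its KM) in 50mM KPO4 was preincubated with compound for 10 min at 37C. NADPH regeneration started a 60 min 37C reaction. Luciferin was read by luminescence, normalized to 57uM ketoconazole.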

[12] = qHTS Assay for Lipid Storage Modulators (AID 1519; calls by dose curve); conditions: Drosophila S3 cells, BODIPY lipid droplet/cell ratio, laser cytometry, cells loaded with oleic acid; for activity change, negative = inhibition: at 57.5 µM (top of the series)
Method in brief: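 Cells seeded at 5,000 per well were treated with compounds over a concentration series and loaded with oleic acid (400 uM, as added). Lipid droplet fluorescence (488 nm excitation, 500-530 nm channel) was read by laser-scanning cytometry and normalized to 20 uM Triacsin C.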

[13] = molecular target: Dual specificity protein kinase CLK4 (Homo sapiens) (UniProt Q9HAZ1); assay: qHTS Assay for Inhibitors of CDC-like Kinase 4 (Kinase-Glo Assay) (AID 1770); note: nearly all actives have a fitted effect of over 65% in size; note: potency is the fitted concentration of half-maximal effect
Method in brief: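 Recombinant human Clk4 (25 nM) phosphorylated RS repeat peptide (100 uM) with 1 uM ATP in Tris pH 7.5/MgCl2/EGTA/DTT/Triton buffer for 4.5 h at room temperature. Residual ATP was quantified by Kinase-Glo luciferase luminescence.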

[14] = molecular target: Dual specificity protein kinase CLK4 (Homo sapiens) (UniProt Q9HAZ1); assay: qHTS Assay for Inhibitors of CDC-like Kinase 4 (ADP-Glo Assay) (AID 1771); note: nearly all actives have a fitted effect of over 70% in size; note: potency is the fitted concentration of half-maximal effect
Method in brief: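 ADP production was read by ADP-Glo luminescence after residual ATP depletion, following 1 h room-temperature reaction of 25 nM Clk4, 1 uM ATP and 100 uM RS peptide with MgCl2, EGTA, DTT and Triton X-100.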

[15] = molecular target: Ubiquitin carboxyl-terminal hydrolase 1 (Homo sapiens) (UniProt O94782); assay: Inhibitors of USP1/UAF1: Pilot qHTS (AID 504865); note: nearly all actives have a fitted effect of over 35% in size; note: potency is the fitted concentration of half-maximal effect
Method in brief: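 USP1/UAF1 complex (1nM) preincubated with compound 15 min at room temperature, then Ub-Rho substrate (150nM final) added. Fluorescence read kinetically at 480/540 nm, 6 reads every 60 seconds. Buffer: 50mM HEPES pH 7.8, 0.5mM EDTA, 0.1 mg/ml BSA, 1mM TCEP, 0.01% Tween-20.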

[16] = Primary qHTS for small molecule stabilizers of the endoplasmic reticulum resident proteome: Secreted ER Calcium Modulated Protein (SERCaMP) assay (AID 1508630); note: % is set by controls: 0 for no effect and ±100 for the full control effect
Method in brief: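 The SH-SY5Y reporter protocol was run at 3 concentrations up to 38.3 uM (primary) or 11 concentrations (follow-up): 16 h compound, 100 nM thapsigargin for 4 h, then extracellular luciferase luminescence.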

[17] = molecular target: 3',5'-cyclic-AMP phosphodiesterase 4B (Homo sapiens) (UniProt Q07343); assay: qHTS Assay for Inhibitors of PDE-IV (AID 607; active = well fitted activation curve with a large enough effect in the main read-out, with a control signal flat, not every such curve was filed as active; note: % of control where 0% means no effect)
Method in brief: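 Live HEK293 cells with a modified cyclic nucleotide-gated (CNG) channel report intracellular cAMP via membrane-potential dye fluorescence (ex 535/em 590 nm). Endogenous PDE-IV was targeted. Compounds were tested at up to 22.9 uM final; RO 20-1724 100 uM served as control.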

[18] = molecular target: Cytochrome P450 2C9 (Homo sapiens) (UniProt P11712); assay: qHTS Assay for Inhibitors and Substrates of Cytochrome P450 2C9 (AID 883); note: % is set by controls: 0 for no effect and ±100 for the full control effect; nearly all actives have a fitted effect of over 60% in size
Method in brief: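 Human CYP2C9 (10nM) hydroxylated Luciferin-H (100uM, at its KM) to luciferin in 25mM KPO4. Compound was preincubated 10 min at 37C, then NADPH regeneration started a 60 min reaction at 37C. Luminescence was read after detection reagent, normalized to 57uM sulphaphenazole.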

[19] = molecular target: Dual specificity protein kinase CLK4 (Homo sapiens) (UniProt Q9HAZ1); assay: qHTS Assay for Inhibitors of CDC-like Kinase 4 (ADP-FP Assay) (AID 1795); note: nearly all actives have a fitted effect of over 60% in size; note: potency is the fitted concentration of half-maximal effect
Method in brief: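 Recombinant human Clk4 (6.25 nM) phosphorylated RS repeat peptide (100 uM) with 1 uM ATP in Tris pH 7.5/MgCl2/EGTA/DTT/Triton buffer for one hour. ADP was quantified by Transcreener competitive fluorescence polarization against an ADP calibration curve.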

[20] = measured here: cell count channel max response
[21] = measured here: lipid channel max response

Sequence of Ubiquitin carboxyl-terminal hydrolase 1 (Homo sapiens) (O94782 whole entry, looked up): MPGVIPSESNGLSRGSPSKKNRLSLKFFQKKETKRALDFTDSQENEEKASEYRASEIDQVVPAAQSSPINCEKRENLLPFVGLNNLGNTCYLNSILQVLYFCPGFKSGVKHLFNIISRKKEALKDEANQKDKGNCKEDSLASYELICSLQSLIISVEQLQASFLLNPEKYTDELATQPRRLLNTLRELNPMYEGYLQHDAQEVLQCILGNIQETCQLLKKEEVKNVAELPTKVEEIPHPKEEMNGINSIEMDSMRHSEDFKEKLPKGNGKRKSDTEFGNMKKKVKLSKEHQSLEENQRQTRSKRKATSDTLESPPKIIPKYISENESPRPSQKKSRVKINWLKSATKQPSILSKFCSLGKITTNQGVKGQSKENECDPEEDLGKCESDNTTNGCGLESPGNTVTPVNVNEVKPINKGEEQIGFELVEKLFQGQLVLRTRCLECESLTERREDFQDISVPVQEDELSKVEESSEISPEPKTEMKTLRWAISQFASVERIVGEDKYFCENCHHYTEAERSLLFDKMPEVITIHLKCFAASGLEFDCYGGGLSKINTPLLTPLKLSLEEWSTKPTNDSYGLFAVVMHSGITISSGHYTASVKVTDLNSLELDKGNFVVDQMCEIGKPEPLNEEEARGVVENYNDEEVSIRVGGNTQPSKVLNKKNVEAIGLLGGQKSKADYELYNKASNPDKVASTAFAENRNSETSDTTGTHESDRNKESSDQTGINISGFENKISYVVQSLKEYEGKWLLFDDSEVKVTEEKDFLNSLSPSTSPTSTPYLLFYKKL
Sequence of Dual specificity protein kinase CLK4 (Homo sapiens) (Q9HAZ1 whole entry, looked up): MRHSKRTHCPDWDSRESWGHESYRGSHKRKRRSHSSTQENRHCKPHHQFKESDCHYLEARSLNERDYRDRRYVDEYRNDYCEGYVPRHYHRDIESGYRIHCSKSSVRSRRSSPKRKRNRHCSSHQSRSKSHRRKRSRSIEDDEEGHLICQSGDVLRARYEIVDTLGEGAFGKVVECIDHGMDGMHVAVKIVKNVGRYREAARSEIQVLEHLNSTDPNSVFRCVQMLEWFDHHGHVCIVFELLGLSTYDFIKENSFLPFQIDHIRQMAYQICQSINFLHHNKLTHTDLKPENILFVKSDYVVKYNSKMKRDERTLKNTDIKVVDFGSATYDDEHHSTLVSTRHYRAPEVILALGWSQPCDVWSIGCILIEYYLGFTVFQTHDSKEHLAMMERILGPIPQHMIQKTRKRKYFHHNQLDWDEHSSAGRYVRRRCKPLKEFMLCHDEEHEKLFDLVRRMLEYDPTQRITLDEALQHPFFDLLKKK
Sequence of 3',5'-cyclic-AMP phosphodiesterase 4B (Homo sapiens) (Q07343 whole entry, looked up): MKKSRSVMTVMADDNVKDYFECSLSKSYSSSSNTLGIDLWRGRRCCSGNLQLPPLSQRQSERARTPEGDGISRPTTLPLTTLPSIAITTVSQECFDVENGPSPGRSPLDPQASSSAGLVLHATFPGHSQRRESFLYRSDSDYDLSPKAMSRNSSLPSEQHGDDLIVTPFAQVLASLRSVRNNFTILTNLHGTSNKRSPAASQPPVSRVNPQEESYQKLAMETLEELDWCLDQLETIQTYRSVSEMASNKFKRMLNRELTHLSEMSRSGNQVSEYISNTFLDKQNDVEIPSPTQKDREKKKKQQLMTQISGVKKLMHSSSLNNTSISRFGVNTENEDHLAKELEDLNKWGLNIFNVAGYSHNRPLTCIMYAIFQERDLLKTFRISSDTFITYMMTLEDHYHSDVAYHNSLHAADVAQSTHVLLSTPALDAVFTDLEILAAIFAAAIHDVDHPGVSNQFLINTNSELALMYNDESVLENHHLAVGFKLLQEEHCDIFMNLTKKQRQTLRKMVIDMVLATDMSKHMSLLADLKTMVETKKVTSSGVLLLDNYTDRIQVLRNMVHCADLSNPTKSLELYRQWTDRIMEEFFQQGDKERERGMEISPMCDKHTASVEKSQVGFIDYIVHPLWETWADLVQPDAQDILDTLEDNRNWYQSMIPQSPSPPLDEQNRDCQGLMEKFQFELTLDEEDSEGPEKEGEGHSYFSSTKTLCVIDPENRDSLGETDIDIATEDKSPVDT
Sequence of Lysosomal acid glucosylceramidase (Homo sapiens) (P04062 whole entry, looked up): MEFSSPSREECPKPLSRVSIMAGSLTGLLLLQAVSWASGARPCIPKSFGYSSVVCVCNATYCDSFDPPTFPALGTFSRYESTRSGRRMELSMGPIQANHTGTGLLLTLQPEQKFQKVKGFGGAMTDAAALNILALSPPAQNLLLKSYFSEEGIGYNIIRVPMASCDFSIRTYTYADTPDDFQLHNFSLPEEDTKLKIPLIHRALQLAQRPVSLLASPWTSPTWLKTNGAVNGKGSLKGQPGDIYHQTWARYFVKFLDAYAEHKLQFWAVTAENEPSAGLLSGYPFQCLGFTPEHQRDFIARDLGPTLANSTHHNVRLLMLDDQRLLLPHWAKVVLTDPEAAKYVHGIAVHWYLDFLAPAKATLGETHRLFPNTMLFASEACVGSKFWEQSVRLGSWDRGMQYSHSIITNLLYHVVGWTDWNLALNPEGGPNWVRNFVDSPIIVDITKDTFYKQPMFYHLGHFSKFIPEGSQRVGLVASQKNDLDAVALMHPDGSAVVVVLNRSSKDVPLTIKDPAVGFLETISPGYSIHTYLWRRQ
Sequence of Cytochrome P450 3A4 (Homo sapiens) (P08684 whole entry, looked up): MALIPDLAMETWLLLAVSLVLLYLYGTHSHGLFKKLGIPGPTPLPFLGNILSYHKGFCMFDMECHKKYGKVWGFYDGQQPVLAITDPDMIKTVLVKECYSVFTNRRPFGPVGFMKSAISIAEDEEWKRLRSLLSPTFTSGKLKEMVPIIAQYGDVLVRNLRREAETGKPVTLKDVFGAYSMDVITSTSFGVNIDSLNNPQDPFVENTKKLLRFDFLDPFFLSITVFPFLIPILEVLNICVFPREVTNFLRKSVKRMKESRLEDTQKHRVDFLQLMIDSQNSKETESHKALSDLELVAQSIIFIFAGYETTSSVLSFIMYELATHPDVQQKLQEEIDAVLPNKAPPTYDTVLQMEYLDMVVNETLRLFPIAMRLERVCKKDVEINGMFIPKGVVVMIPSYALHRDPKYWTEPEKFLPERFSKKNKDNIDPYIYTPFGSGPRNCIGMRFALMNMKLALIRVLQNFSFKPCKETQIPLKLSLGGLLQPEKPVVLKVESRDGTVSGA
Sequence of Glucocorticoid receptor (Homo sapiens) (P04150 whole entry, looked up, the tested form may be a part): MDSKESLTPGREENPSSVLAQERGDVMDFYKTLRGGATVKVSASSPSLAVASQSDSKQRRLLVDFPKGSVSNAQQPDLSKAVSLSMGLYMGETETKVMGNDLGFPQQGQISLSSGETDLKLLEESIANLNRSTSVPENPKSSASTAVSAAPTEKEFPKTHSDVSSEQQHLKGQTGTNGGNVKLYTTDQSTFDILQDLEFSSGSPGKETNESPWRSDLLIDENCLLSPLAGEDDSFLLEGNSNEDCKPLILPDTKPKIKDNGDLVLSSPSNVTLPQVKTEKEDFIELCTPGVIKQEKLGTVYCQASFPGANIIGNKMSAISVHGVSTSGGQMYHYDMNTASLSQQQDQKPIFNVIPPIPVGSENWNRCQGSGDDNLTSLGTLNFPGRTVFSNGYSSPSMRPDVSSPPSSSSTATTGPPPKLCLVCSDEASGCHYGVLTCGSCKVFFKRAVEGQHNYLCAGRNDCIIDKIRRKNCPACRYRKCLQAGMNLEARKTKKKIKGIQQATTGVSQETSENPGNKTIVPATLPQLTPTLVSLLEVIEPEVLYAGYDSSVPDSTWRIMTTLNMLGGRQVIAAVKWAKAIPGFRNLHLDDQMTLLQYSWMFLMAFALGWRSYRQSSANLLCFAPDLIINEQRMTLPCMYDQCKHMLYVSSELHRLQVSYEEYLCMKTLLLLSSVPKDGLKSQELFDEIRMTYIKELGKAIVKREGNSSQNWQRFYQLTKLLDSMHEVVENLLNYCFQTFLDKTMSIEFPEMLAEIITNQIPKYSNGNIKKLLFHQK
Sequence of Cytochrome P450 1A2 (Homo sapiens) (P05177 whole entry, looked up): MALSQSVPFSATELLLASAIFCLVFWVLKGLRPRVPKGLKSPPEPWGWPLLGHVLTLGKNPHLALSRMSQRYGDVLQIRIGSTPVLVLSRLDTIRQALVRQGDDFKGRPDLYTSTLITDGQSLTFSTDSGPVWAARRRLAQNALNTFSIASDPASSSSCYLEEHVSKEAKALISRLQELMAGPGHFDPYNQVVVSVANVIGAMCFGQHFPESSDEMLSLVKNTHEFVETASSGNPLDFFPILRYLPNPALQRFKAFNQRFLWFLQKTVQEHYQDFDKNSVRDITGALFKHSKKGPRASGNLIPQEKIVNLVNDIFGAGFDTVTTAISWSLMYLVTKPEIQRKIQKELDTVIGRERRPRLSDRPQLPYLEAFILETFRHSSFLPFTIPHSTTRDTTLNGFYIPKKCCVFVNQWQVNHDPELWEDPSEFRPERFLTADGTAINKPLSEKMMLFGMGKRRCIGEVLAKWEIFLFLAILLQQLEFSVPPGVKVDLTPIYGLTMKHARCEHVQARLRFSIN
Sequence of Cytochrome P450 2C19 (Homo sapiens) (P33261 whole entry, looked up): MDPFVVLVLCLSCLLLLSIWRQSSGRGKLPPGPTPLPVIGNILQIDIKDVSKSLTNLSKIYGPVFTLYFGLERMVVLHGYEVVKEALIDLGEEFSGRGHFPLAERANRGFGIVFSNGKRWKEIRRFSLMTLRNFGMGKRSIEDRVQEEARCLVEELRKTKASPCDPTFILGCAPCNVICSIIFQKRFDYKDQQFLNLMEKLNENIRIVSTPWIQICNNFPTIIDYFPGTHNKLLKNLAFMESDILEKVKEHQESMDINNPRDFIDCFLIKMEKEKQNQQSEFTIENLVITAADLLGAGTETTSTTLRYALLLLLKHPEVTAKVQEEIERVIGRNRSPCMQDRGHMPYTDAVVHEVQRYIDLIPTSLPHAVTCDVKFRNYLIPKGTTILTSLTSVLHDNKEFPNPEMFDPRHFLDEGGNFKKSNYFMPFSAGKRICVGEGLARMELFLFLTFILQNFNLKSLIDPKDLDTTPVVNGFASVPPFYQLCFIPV

With `FC(F)(F)c1ccccc1-c1nccc(NCc2cccs2)n1` the Potency [1] was > 11.4 µM (inactive), the activity change, negative = inhibition [2] was 2% (inactive) and the Potency [3] was 1.26 µM (active). For the same compound, the activity change, negative = inhibition [4] was -3.1% (inactive), the activity, negative = inhibition [5] was -15.9% (inactive) and the Potency [6] was > 46 µM (inactive). For the same compound, the Potency [7] was > 46 µM (inactive), the outcome [8] was “inactive” and the Potency [9] was 2 µM (active). For the same compound, the Potency [10] was “inactive”, the Potency [11] was 2 µM (active) and the activity change, negative = inhibition [12] was 5.22% (inactive). The max response [12, 20] was 6.69%, the max response [12, 21] was 8.2% and the Potency [13] was “inactive”. For the same compound, the Potency [14] was “inactive”, the Potency [15] was 11.2 µM (active) and the Potency [16] was “inactive”.

With `CN(C)c1ncc2nc(-c3cccc(C#N)c3)c(=O)n(CCC#N)c2n1` the Potency [1] was > 11.4 µM (inactive), the activity change, negative = inhibition [2] was -2.98% (inactive) and the Potency [3] was “inactive”. The activity change, negative = inhibition [4] was 4.07% (inactive), the activity, negative = inhibition [5] was -8.5% (inactive) and the Potency [6] was > 9.22 µM (inactive). For the same compound, the Potency [7] was > 46 µM (inactive), the outcome [8] was “inactive” and the Potency [17] was “inactive”. For the same compound, the Potency [18] was “inactive”, the activity change, negative = inhibition [12] was 1.84% (inactive) and the max response [12, 20] was 5.81%. For the same compound, the max response [12, 21] was 7.25%, the Potency [13] was “inactive” and the Potency [14] was “inactive”. The Potency [15] was “inactive” and the Potency [16] was “inactive”.

For `COCCNc1ncnc2ccc(-c3ccccc3C)cc12`, the activity change, negative = inhibition [2] was -10.5% (inactive), the activity change, negative = inhibition [4] was 10.4% (inactive) and the activity, negative = inhibition [5] was -16.2% (inactive). The Potency [6] was > 46 µM (inactive), the Potency [7] was > 46 µM (inactive) and the outcome [8] was “inactive”. The activity change, negative = inhibition [12] was -6.26% (inactive), the max response [12, 20] was -10.5% and the max response [12, 21] was -19.3%. The Potency [13] was 14.1 µM (active), the Potency [14] was 8.91 µM (active) and the Potency [19] was 11.2 µM (active). For the same compound, the Potency [15] was “inactive” and the Potency [16] was “inactive”.

With `COc1ccccc1-c1cncnc1NCCNC(C)=O` the activity change, negative = inhibition [2] was -8.57% (inactive), the Potency [3] was “inactive” and the activity change, negative = inhibition [4] was 1.19% (inactive). The activity, negative = inhibition [5] was 2.82% (inactive), the outcome [8] was “inactive” and the Potency [17] was “inactive”. The Potency [9] was 2 µM (active), the Potency [10] was “inactive” and the activity change, negative = inhibition [12] was 0.0705% (inactive). The max response [12, 20] was 19.9%, the max response [12, 21] was 19% and the Potency [13] was “inactive”. The Potency [14] was “inactive”, the Potency [19] was “inactive” and the Potency [15] was “inactive”. For the same compound, the Potency [16] was “inactive”.

In the case of `CN(C)C(=O)c1ccc(-c2cc(NCc3cccnc3)ncn2)cc1`, the Potency [1] is reported as > 11.4 µM (inactive), the activity change, negative = inhibition [2] is reported as 11.8% (inactive) and the Potency [3] is reported as 20 µM (active). The activity change, negative = inhibition [4] was 21.1% (inactive), the activity, negative = inhibition [5] was 21.7% (inactive) and the Potency [6] was > 46 µM (inactive). For the same compound, the Potency [7] was > 46 µM (inactive), the outcome [8] was “inactive” and the Potency [17] was “inactive”. For the same compound, the Potency [10] was “inactive”, the activity change, negative = inhibition [12] was 3.91% (inactive) and the max response [12, 20] was 24.7%. The max response [12, 21] was 22.9%, the Potency [13] was 15.8 µM (active) and the Potency [14] was 14.1 µM (active). For the same compound, the Potency [15] was “inactive” and the Potency [16] was “inactive”.
